{"source": "PubChem BioAssay AID1671202", "about": "(University of Kansas High Throughput Screening Laboratory, 2021)", "note": "Values joined by “and” are separate entries in the source; they are usually repeats but may differ in a detail not shown here. Equal values may be shown once. Among all 190,000 compounds or so, about 6,900 (3.6%) were called active. No stated cut-off is given here; in the data, active means inhibition above about 50%; inactive means the rest. This excerpt belongs to a sample that is enriched for actives. Some structures have more than one record in an assay (separate samples or runs), and their calls can disagree."}
{"target": "Huntingtin (Homo sapiens) (UniProt P42858)", "sequence (P42858 whole entry, looked up, stated change not applied)": "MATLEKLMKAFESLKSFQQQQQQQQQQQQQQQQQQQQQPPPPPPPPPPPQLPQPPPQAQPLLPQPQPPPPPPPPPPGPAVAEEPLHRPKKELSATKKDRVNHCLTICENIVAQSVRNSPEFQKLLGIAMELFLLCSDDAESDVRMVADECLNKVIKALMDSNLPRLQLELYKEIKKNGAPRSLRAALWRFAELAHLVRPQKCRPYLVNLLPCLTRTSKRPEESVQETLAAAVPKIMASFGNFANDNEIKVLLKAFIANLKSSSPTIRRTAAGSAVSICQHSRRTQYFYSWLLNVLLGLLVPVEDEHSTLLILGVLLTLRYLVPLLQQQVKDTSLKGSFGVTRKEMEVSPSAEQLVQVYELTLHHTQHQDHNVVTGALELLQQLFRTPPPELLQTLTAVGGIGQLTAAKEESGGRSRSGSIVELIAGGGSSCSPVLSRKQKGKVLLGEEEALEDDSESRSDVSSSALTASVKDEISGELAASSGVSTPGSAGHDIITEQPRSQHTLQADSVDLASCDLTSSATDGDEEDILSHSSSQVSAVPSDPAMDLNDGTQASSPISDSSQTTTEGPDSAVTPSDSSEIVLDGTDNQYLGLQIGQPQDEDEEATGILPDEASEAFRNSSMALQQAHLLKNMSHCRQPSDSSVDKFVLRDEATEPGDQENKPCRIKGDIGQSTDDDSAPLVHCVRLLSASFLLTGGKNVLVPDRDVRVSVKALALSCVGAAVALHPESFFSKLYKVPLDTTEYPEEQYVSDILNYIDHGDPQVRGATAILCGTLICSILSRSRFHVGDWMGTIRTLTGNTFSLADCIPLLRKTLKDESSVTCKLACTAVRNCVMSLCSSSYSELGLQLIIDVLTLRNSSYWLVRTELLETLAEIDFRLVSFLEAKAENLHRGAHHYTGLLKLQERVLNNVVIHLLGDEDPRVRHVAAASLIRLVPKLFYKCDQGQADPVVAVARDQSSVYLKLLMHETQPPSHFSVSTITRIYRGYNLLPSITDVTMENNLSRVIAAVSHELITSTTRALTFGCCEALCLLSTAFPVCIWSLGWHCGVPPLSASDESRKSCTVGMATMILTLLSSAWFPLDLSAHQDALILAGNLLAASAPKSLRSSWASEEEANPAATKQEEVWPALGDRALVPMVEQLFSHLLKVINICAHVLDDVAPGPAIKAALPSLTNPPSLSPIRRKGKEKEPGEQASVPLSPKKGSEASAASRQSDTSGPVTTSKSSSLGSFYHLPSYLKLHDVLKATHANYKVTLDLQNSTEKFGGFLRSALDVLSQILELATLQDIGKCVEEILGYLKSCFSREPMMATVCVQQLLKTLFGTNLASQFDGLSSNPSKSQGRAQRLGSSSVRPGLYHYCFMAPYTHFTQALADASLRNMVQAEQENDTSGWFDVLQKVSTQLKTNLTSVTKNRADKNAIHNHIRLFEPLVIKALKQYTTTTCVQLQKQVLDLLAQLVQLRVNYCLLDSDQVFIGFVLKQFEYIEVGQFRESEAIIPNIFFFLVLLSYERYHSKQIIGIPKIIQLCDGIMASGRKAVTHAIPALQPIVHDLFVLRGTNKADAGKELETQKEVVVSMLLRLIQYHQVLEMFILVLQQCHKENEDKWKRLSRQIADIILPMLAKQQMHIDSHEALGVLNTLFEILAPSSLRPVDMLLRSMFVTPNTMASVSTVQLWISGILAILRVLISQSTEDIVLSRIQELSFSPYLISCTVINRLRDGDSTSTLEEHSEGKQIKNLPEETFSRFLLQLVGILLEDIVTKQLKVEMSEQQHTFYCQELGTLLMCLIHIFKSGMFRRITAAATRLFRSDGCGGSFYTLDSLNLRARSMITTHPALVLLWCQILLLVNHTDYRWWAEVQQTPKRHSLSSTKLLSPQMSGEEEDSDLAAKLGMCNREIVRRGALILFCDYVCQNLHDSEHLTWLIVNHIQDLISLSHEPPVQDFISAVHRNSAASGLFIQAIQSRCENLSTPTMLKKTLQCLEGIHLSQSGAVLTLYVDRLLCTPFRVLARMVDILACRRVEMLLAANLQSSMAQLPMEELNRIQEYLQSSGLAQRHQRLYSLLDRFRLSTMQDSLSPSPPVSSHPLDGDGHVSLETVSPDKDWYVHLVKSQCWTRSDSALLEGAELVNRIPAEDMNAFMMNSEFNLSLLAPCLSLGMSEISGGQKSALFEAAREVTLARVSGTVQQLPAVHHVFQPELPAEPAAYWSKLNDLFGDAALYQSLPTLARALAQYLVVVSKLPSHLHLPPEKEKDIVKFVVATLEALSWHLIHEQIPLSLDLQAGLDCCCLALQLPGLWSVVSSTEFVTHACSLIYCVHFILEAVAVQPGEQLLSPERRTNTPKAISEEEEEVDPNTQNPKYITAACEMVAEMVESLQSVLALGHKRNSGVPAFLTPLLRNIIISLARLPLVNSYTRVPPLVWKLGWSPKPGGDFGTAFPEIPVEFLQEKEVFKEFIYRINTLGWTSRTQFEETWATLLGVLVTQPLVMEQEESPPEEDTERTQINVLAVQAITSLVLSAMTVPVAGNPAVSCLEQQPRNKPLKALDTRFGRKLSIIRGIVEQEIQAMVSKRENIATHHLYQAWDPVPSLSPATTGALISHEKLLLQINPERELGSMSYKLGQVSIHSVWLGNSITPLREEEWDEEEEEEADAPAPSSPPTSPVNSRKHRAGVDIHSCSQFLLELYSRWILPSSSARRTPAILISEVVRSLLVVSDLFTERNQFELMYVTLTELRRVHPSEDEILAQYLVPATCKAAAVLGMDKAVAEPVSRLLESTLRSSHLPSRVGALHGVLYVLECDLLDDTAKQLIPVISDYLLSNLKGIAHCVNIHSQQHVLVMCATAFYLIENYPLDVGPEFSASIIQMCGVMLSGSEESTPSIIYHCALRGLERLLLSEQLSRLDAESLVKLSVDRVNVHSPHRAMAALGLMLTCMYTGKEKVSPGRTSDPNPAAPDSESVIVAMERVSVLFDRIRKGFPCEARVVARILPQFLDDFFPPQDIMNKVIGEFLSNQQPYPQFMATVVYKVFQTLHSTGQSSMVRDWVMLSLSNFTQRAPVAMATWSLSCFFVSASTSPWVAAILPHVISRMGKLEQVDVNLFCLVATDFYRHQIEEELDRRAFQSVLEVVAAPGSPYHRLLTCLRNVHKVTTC", "assay": "mutant huntingtin-calmodulin interaction inhibitors – biochemical, AlphaScreen, primary screen (AID 1671202);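 further: 0% = both proteins with DMSO and 100% = one protein alone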", "details": "AlphaScreen His-mHTT/GST-CaM binding, luminescence; at 15 µM, stronger effect = higher value"}
{"molecule": "O=C1NC(=O)/C(=C/c2ccc(-c3ccccc3[N+](=O)[O-])o2)S1", "inhibition": "37% (inactive)"}
{"molecule": "COc1cccc(C2Nc3ccc(C(=O)O)cc3C3C=CCC32)c1OC", "note": "(configuration not stated)", "inhibition": "15% (inactive)"}
{"molecule": "CN(C)CCCn1c(-c2ccc(Cl)cc2)csc1=Nc1ccccc1", "inhibition": "89% (active)"}
{"molecule": "CCCCCCN1C[C@H](O)[C@@H](n2cc(C3CC3)nn2)C[C@@H]1c1ccc(Cl)cc1", "inhibition": "72.7% (active)"}
{"molecule": "O=C(c1ccc(Cl)cc1)N(Cc1cc(-c2ccccc2)on1)C1CC1", "inhibition": "-12.1% (inactive)"}
{"molecule": "CCCCN1C(=O)C(C)(C(=O)Nc2cccc(OC)c2)Oc2cccnc21", "note": "(configuration not stated)", "inhibition": "4.7% (inactive)"}
{"molecule": "CC(=O)N1c2ccccc2NC2=C(C(=O)CC(C)(C)C2)C1c1ccc(N(C)C)cc1", "note": "(configuration not stated)", "inhibition": "29.3% (inactive)"}
{"molecule": "CCC(=O)Nc1ccc(S(=O)(=O)N2CCN(C)c3ccccc32)cc1", "inhibition": "-1.8% (inactive)"}
{"molecule": "CCN(CC)CC(O)COc1ccc(C23CC4CC(CC(C4)C2)C3)cc1", "note": "(configuration not stated)", "inhibition": "98.6% (active)"}
{"molecule": "Cc1ccc(CNC(=O)C2CC(=O)N(C3CCCCCCC3)C2)cc1", "note": "(configuration not stated)", "inhibition": "8.83% (inactive)"}
{"molecule": "COc1ccccc1NC(CNS(=O)(=O)c1ccc(Cl)cc1)c1ccccc1", "note": "(configuration not stated)", "inhibition": "64% (active)"}
{"molecule": "CCN1CCCC1CNC(=O)c1ccc(Sc2ccc(C)cc2)c(NC(C)=O)c1", "note": "(configuration not stated)", "inhibition": "-3% (inactive)"}
{"molecule": "COC(=O)Oc1c([N+](=O)[O-])cc2oc(=O)sc2c1[N+](=O)[O-]", "inhibition": "53% (active)"}
{"molecule": "O=C(c1ccc(F)cc1)N1CCC(n2nc(-c3ccsc3)ccc2=O)CC1", "inhibition": "93.2% (active)"}
{"molecule": "CCOc1ccc(NS(=O)(=O)c2ccc(Cl)cc2)cc1", "inhibition": "-13% (inactive)"}
{"molecule": "O=C1Nc2ccccc2Oc2cc([N+](=O)[O-])cc(Oc3ccccc3Br)c21", "inhibition": "32% (inactive)"}
{"molecule": "Cc1ccc(NC(=O)C2CCc3sc(C(=O)N(C)C)cc3C2)cc1Cl", "note": "(configuration not stated)", "inhibition": "5.44% (inactive)"}
{"molecule": "CCN1CCN(c2ncc3c(n2)CCN(Cc2ccccc2Cl)C3)CC1", "inhibition": "39% (inactive)"}
{"molecule": "CCC(c1ccccc1)c1nc(-c2ccc3nnn(C)c3c2)no1", "note": "(configuration not stated)", "inhibition": "-20.7% (inactive)"}
{"molecule": "COc1ccc(NC(=O)N2CCC(CCOc3ccccc3)CC2)cc1", "inhibition": "3.99% (inactive)"}
{"molecule": "Cc1ccccc1NC(=O)N1CCC(c2cc(N)on2)CC1", "inhibition": "-11.4% (inactive)"}
{"molecule": "O=C(Nc1cccn2cnnc12)c1ccccn1", "inhibition": "62% (active)"}
{"molecule": "O=C(Nc1c2c(nn1-c1ccc(Cl)cc1)CSC2)c1ccc(F)cc1", "inhibition": "21% (inactive)"}
{"molecule": "COC(=O)Nc1nc(CC(=O)NCc2nc3ccccc3[nH]2)cs1", "inhibition": "-0.6% (inactive)"}
{"molecule": "CN1CCN(CC(=O)Nc2c3c(nc4ccccc24)N(c2ccccc2)CC3)CC1", "inhibition": "-4% (inactive)"}
{"molecule": "CCN(CC(O)COC12CC3CC(CC(C3)C1)C2)C1CCCCC1", "note": "(configuration not stated)", "inhibition": "-6.1% (inactive)"}
{"molecule": "COc1ccc([N+](=O)[O-])cc1NC(=O)c1ccc(C)c(Br)c1", "inhibition": "8.5% (inactive)"}
{"molecule": "O=C1c2ccccc2C(=O)c2c(NC(=O)c3c(F)cccc3F)cccc21", "inhibition": "1% (inactive)"}
{"molecule": "COc1cc(N)ccc1NS(=O)(=O)c1ccc(C)cc1", "inhibition": "10.8% (inactive)"}
{"molecule": "O=C(Nc1ccccc1I)c1ccccc1F", "inhibition": "-15.8% (inactive) and -24% (inactive)"}
{"molecule": "COc1ccc(SC[C@H](Cc2ccccc2)N2CCN(CCc3ccccc3)CCC2=O)cc1", "inhibition": "92.2% (active)"}
{"molecule": "CC(C)(C)C1=CC(=Nc2ccccc2N)C=C(C(C)(C)C)C1O", "note": "(configuration not stated)", "inhibition": "97% (active)"}
{"molecule": "Cc1nc(NC(=O)c2ccoc2C)sc1C", "inhibition": "10% (inactive)"}
{"molecule": "O=C(NCCc1ccccc1)c1cc2n(n1)CCCN(Cc1ccc(F)cc1)C2=O", "inhibition": "3.53% (inactive)"}
{"molecule": "Cc1cccc(-n2nc3c(c2NC(=O)C2CC2)CSC3)c1C", "inhibition": "8% (inactive)"}
{"molecule": "O=C(/C=C/c1ccco1)Nc1c2c(nn1-c1ccc(Cl)cc1)CSC2", "inhibition": "98% (active)"}
{"molecule": "N#Cc1cccc(S(=O)(=O)NCCC2CCN(C(=O)c3ccccc3)CC2)c1", "inhibition": "34.6% (inactive)"}
{"molecule": "O=C(NC1CC2CC1CN2C(=O)c1ccc(C(F)(F)F)cc1)c1cccnc1", "note": "(configuration not stated)", "inhibition": "6.1% (inactive)"}
{"molecule": "CC(C)(c1ccccc1)c1ccc(OCC(=O)Nc2ncn[nH]2)cc1", "inhibition": "16% (inactive)"}
{"molecule": "COc1cc(C(=O)N2CCC(CC(=O)NC3CCCC3)CC2)cc(OC)c1OC", "inhibition": "-1.18% (inactive)"}
{"molecule": "Cc1ccc2c(c1)C(c1ccc(F)cc1)N(C(=O)c1c(F)cccc1Cl)CC(=O)N2", "note": "(configuration not stated)", "inhibition": "22% (inactive)"}
{"molecule": "O=C(c1ccco1)N1CCN(C(=O)C2CC(c3ccc(F)cc3)=NO2)CC1", "note": "(configuration not stated)", "inhibition": "-6.79% (inactive)"}
{"molecule": "CCOc1ccc(-n2c(SCC(=O)NC3CCCCC3)nc3n[nH]c(C)c3c2=N)cc1", "inhibition": "10% (inactive)"}
{"molecule": "COc1cc(OC)c2c(C)cc(=O)oc2c1C(CCN1CCCCC1)c1ccc(N(C)C)cc1", "note": "(configuration not stated)", "inhibition": "78.3% (active)"}
{"molecule": "CC(C)(C)C(=O)N1CCCC2(C1)Nc1ccccc1NC2=NCc1ccccc1", "note": "(configuration not stated)", "inhibition": "100% (active)"}
{"molecule": "CN(C)C(=O)c1cnn(-c2ccccc2)c1-n1cccc1", "inhibition": "2.9% (inactive)"}
{"molecule": "O=[N+]([O-])c1ccc(C=Nc2cccc(Cl)c2)cc1", "inhibition": "30% (inactive)"}
{"molecule": "O=C(Nc1ccccc1F)C1CC(=O)N(CCc2c[nH]c3ccc(F)cc23)C1", "note": "(configuration not stated)", "inhibition": "9.18% (inactive)"}
{"molecule": "COCCN1C(=O)c2ccccc2C(C(=O)NCC2CCCO2)C1c1ccc(F)cc1", "note": "(configuration not stated)", "inhibition": "0% (inactive)"}
{"molecule": "COc1ccc(-n2nc3cc(C)c(NC(=O)c4ccccc4F)cc3n2)cc1", "inhibition": "-3.4% (inactive)"}
{"molecule": "Cc1ccc2nc3sc(C(=O)N4CCN(C(=O)c5ccco5)CC4)cc3c(=O)n2c1", "inhibition": "12.9% (inactive)"}
{"molecule": "COc1ccc(NC(=O)C[C@H]2C(=O)N(CCc3ccccc3)C[C@@H]2C)cc1", "inhibition": "-5.1% (inactive)"}
{"molecule": "CCCN1CCN(C(=O)c2cccc(C3CCCN(C(=O)NCC)C3)c2)CC1", "note": "(configuration not stated)", "inhibition": "10.7% (inactive)"}
{"molecule": "CCN(Cc1ccccc1)C(=O)c1ccccc1Cl", "inhibition": "-7.8% (inactive)"}
{"molecule": "O=C(Cc1csc(NC(=O)C2CCCC2)n1)Nc1ccc2c(c1)Cc1ccccc1-2", "inhibition": "-7.6% (inactive)"}
{"molecule": "CC(C)NC(=O)c1ccccc1NC(=O)c1ccc([N+](=O)[O-])cc1", "inhibition": "-2.9% (inactive)"}
{"molecule": "COc1ccc(CC(=O)Nc2ccccc2F)cc1", "inhibition": "0.5% (inactive)"}
{"molecule": "O=C(Cc1ccc(F)cc1)N1CCc2[nH]cnc2C1c1ccccn1", "note": "(configuration not stated)", "inhibition": "81.1% (active)"}
{"molecule": "COc1ccccc1NC(=O)C(CCS(C)(=O)=O)NC(C)=O", "note": "(configuration not stated)", "inhibition": "0% (inactive)"}
{"molecule": "COc1cccc(C(=O)N2CCC(Oc3nc4c(C)ccc(C)c4s3)CC2)c1OC", "inhibition": "64.4% (active)"}
{"molecule": "Cc1cc(Cl)ccc1NC(=O)C(C)N(c1ccccc1)S(C)(=O)=O", "note": "(configuration not stated)", "inhibition": "-1.9% (inactive)"}
{"molecule": "CC(C)Oc1ccc(C(=O)N2CCN(Cc3nc(-c4ccco4)cs3)CC2)cc1", "inhibition": "9.1% (inactive)"}
{"molecule": "CCCNC(=O)c1cn(-c2ccc(C)cc2)nn1", "inhibition": "-7.1% (inactive)"}
{"molecule": "Cc1ccc(C(=O)NCC2CCCN(S(=O)(=O)c3ccc(F)cc3F)C2)cc1", "note": "(configuration not stated)", "inhibition": "-3.67% (inactive)"}
{"molecule": "O=[N+]([O-])c1ccc(CN2CC(N3CCC(c4ccccc4)CC3)CS2(=O)=O)cc1", "note": "(configuration not stated)", "inhibition": "50.1% (active)"}
{"molecule": "O=C1NC(c2cccc([N+](=O)[O-])c2)C(=C(O)c2ccc(Br)cc2)C1=O", "note": "(configuration not stated)", "inhibition": "7.7% (inactive)"}
{"molecule": "COc1ccc(OC)c(-c2cc(C(=O)Nc3nc4c(s3)CCCC4)n(C)n2)c1", "inhibition": "16.3% (inactive)"}
{"molecule": "COc1ccc(C2CC(c3cccs3)=NN2c2ccccc2)cc1", "note": "(configuration not stated)", "inhibition": "-183% (inactive)"}
{"molecule": "CCc1nc2c(NC(=O)Nc3cccc(C)c3)cccn2n1", "inhibition": "-3.6% (inactive)"}
{"molecule": "COc1cccc(CC(=O)Nc2cccn3c(C)nnc23)c1", "inhibition": "-2.3% (inactive)"}
{"molecule": "CCCCC(=O)Nc1c2c(nn1-c1ccc([N+](=O)[O-])cc1)CS(=O)(=O)C2", "inhibition": "-1% (inactive)"}
{"molecule": "COc1ccc(S(=O)(=O)NCCc2ccccc2)c(C)c1C", "inhibition": "-7.6% (inactive)"}
{"molecule": "O=C(CSc1ncc(CO)n1Cc1ccccc1)Nc1ccc([N+](=O)[O-])cc1", "inhibition": "20.9% (inactive)"}
{"molecule": "COc1ccc([N+](=O)[O-])cc1NC(=O)CC(C)C", "inhibition": "-0.3% (inactive)"}
{"molecule": "COc1ccc(N2C(=O)NC3CC2(C)Oc2ccccc23)cc1Cl", "note": "(configuration not stated)", "inhibition": "-0.83% (inactive)"}
{"molecule": "O=C1CC(O)(C(F)(F)F)Oc2ccc(Cl)cc21", "note": "(configuration not stated)", "inhibition": "0% (inactive)"}
{"molecule": "COc1cccc(C=C2Oc3c(ccc(O)c3CN3CCCCC3C)C2=O)c1OC", "note": "(configuration not stated)", "inhibition": "15.7% (inactive)"}
{"molecule": "O=C(CC(c1ccccc1)c1ccccc1)N1CCN(c2ccccc2F)CC1", "inhibition": "-3.5% (inactive)"}
{"molecule": "CNCC(=O)N1N=C(c2cccn2C)CC1c1ccccc1", "note": "(configuration not stated)", "inhibition": "8.9% (inactive)"}
{"molecule": "CC(C)(C)NC(NC(=O)c1ccc(Br)cc1)C(Cl)(Cl)Cl", "note": "(configuration not stated)", "inhibition": "-11% (inactive)"}
{"molecule": "CCOc1ccc(-c2ccc(N3CCN(C(=O)Cn4cnc5ccccc54)CC3)nn2)cc1", "inhibition": "14.5% (inactive)"}
{"molecule": "CCNc1cc(Nc2ccccc2)c2c3c(onc13)-c1ccccc1C2=O", "inhibition": "100% (active)"}
{"molecule": "O=C1NC(=O)/C(=C\\c2ccc(-c3cccc(Cl)c3)o2)S1", "inhibition": "58% (active)"}
{"molecule": "COc1ccc2nc3sc(C(=O)NCc4ccco4)cc3cc2c1", "inhibition": "61% (active)"}
{"molecule": "CCc1cccc(NC(=O)N2CCc3c(c(-c4nc(C)no4)nn3C)C2)c1", "inhibition": "53.9% (active)"}
{"molecule": "CCCN1CCn2cc(C(=O)N3CCN(c4ccccc4)CC3)nc2C1", "inhibition": "63% (active)"}
{"molecule": "CCS(=O)(=O)N1CCCC(OCc2nc(CCOC)no2)C1", "note": "(configuration not stated)", "inhibition": "-8.91% (inactive)"}
{"molecule": "O=C(Cc1ccc(Cl)cc1)N1CCN(c2ccc(Cl)cc2[N+](=O)[O-])CC1", "inhibition": "58.1% (active) and 44% (inactive)"}
{"molecule": "COC(=O)Nc1nc(CC(=O)NCc2ccco2)cs1", "inhibition": "-3.8% (inactive)"}
{"molecule": "CCCCC[C@H](C)N1C[C@@H](COCc2ccccc2)Oc2cc(N3CC[C@@H](N(C)C)C3)ccc2S1(=O)=O", "inhibition": "100% (active)"}
{"molecule": "c1ccc(-c2n[nH]c(C3CCN(Cc4cccnc4)CC3)n2)cc1", "inhibition": "9.4% (inactive)"}
{"molecule": "c1ccc(-n2ncc(-c3nn[nH]n3)n2)cc1", "inhibition": "59% (active) and -6.45% (inactive)"}
{"molecule": "COc1ccc(C(=O)Nc2ccc(-n3nncc3-c3ccccc3)cc2)c(OC)c1", "inhibition": "31% (inactive)"}
{"molecule": "Cn1c(SCc2ccc([N+](=O)[O-])cc2)nnc1-c1cccs1", "inhibition": "4% (inactive)"}
{"molecule": "CCn1c(SCc2ccccc2F)nnc1-c1cccc([N+](=O)[O-])c1", "inhibition": "13.8% (inactive)"}
{"molecule": "Cn1nc(COc2ccccc2)c2c1CCN(C(=O)c1ccoc1)C2", "inhibition": "3.9% (inactive)"}
{"molecule": "CCC(=O)N1CCN(c2nc3c(s2)CC(C(=O)Nc2cc(C)ccc2C)CC3)CC1", "note": "(configuration not stated)", "inhibition": "18.3% (inactive)"}
